# Assay outcomes deposited in PubChem by National Center for Advancing Translational Sciences (NCATS).
# LDHA block – LDHA (human) enzyme inhibition; P00338; purified LDHA, NADH/diaphorase-resazurin fluorescence; active compounds read low; activity change, % (values are at about 110 or 230 µM); hit rate 0.15% among 480,000; AID 1347041; in the data active means activity change below about -30%; inconclusive means mostly about -25% to -30%;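 further: plate controls were DMSO wells for no effect and wells without enzyme for full effect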
#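 LDH5 2 nM; NADH 0.06 mM, pyruvate 0.2 mM; 200 mM Tris pH 7.4, EDTA, Tween-20; 5 min RT. Detection: diaphorase 0.133 mg/mL + resazurin 37 µM, fluorescence ex540/em590 at 0 and 20 min; normalized to enzyme-free and DMSO wells.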
# Nrf2 activator – Nrf2 pathway activation; AREc32 ARE-luciferase reporter (MCF7-derived line), luminescence, 24 h; Potency, µM (doses to about 46.1 µM), without a hit: at the top dose activation, usual class: activators; hit rate 0.31% among 410,000; AID 624171; further: potency means the concentration at half of the fitted maximal effect; % of control where 0% means no effect; nearly all actives have a fitted effect of over 65% in size
#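 Each well held 1000 AREc32 cells, which were incubated with compound for 24 hr at 37 deg C after overnight attachment, and ARE reporter activity was quantified by firefly luciferase luminescence.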
# A549 viability – counter-screen for Nrf2 inhibitors: cytotoxicity in A549 cells | A549 ARE-Fluc cells, CellTiter-Fluor viability, 18-24 h | Potency, µM (doses to about 46 µM), inactives show at the highest dose activity change, negative = cytotoxicity, usual class: inhibitors | hit rate 0.16% among 390,000; further: potency means the concentration at half of the fitted maximal effect; on the % scale 0 is the no-effect control and ±100 the full control effect
#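 Cytotoxicity counterscreen: CellTiter-Fluor fluorescence was measured in A549 ARE_Fluc cells after 18-24 h of compound exposure in a concentration series. The subsequent BugLite luminescent read reports ARE-luciferase activity.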
# Nrf2 inh – blocks Nrf2 signaling. A549 ARE-Fluc reporter, luciferase luminescence, 18-24 h. Potency, µM (titrated, usually from 46 µM), inactives show top-dose activity change, negative = inhibition, usual class: inhibitors. hit rate 2.1% among 360,000; further: potency means the concentration at half of the fitted maximal effect; on the % scale 0 is the no-effect control and ±100 the full control effect; nearly all actives have a fitted effect of over 60% in size
#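 Reporter: ARE-Fluc in A549. Exposure: 18-24 h, 37 °C, 5% CO2, 5% FBS OPTI-MEM. Readouts: fluorescent cytotoxicity (CellTiter-Fluor), then luminescent Nrf2 signal after BugLite.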
# ERG-DNA inh – ERG Ets/DNA interaction inhibition; fluorescence polarization, His-ERG Ets domain / labelled DNA; AID 624246; P11308; Potency, µM (top dose mostly 76.9 µM), inactives show top-dose FP activity, negative = inhibition, hits mostly inhibitors; hit rate 0.028% among 370,000; active means well fitted inhibition curve with a large enough effect in the polarisation, with a control signal flat; inconclusive means small, poorly fitted or top-dose-only effect, or effect the other way, or a change in a side signal; inactive means no such curve, though single readings can be large or run the other way; the % refers to the polarisation;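 further: polarization taken with two DNA probes labelled with fluorescein and Texas red; potency means the concentration at half of the fitted maximal effect; % of control where 0% means no effect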
#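 His-tagged ERG Ets domain (1 uM in the protein solution; 300mM KCl, 50mM Tris-HCl, 1mM EDTA, 1mM DTT, pH 7.5) received compound, then a probe mix of 5 nM fluorescein-DNA and 100nM Texas-615-DNA. Fluorescence polarization was read for both dyes.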
# ALOX12 inh – inhibitors of human 12S-lipoxygenase ALOX12 | P18054 | hit rate 1.1% among 580,000 | purified 12hLO, xylenol orange hydroperoxide absorbance | Potency, µM (titrated, usually from 108 µM), for the others: top-dose activity change, negative = inhibition, most hits filed as inhibitors; further: potency means the concentration at half of the fitted maximal effect; on the % scale 0 is the no-effect control and ±100 the full control effect
# Target sequence (P18054 whole entry, looked up): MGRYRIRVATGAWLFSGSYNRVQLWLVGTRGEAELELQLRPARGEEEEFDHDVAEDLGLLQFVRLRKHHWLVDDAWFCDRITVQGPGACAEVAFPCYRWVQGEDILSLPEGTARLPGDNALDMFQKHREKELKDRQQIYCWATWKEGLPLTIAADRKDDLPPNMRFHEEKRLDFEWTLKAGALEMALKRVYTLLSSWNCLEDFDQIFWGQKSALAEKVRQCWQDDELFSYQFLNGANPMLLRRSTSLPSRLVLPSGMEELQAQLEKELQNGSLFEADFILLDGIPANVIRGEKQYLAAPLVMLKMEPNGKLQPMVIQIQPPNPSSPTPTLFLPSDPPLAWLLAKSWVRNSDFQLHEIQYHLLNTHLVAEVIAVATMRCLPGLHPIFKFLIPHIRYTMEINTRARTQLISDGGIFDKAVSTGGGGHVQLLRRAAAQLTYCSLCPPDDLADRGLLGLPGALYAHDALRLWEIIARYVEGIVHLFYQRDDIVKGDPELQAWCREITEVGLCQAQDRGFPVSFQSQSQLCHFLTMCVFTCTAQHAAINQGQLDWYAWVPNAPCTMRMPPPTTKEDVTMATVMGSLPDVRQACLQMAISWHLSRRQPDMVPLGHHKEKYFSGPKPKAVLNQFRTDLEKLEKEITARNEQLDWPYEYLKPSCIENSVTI
#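 Purified human 12hLO at 150 nM in 25 mM Hepes, 0.01% Triton X-100, pH 7.0, preincubated 15 min at room temperature with compound. Reaction started with 40 uM arachidonic acid, 30 min at room temperature. Hydroperoxide measured by Fe-xylenol orange, 573/405 nm absorbance ratio.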
# * = called active by the depositor; ? = inconclusive; · = no result given; [ ] = dose if it differs, or a comment. Hits are enriched below; roughly 2.7% of the tested compounds scored in any of these assays. Unless noted, the call rests on the fitted dose curve; in most records, active means well fitted curve in the direction sought with a large enough effect; inconclusive means small, poorly fitted or top-dose-only effect, or another doubt; inactive means no such curve, though single readings can be large; an effect the other way counts as inactive or inconclusive.
SMILES,LDHA block,Nrf2 activator,A549 viability,Nrf2 inh,ERG-DNA inh,ALOX12 inh
COc1cccc(Nc2sc(C(=O)c3ccc(F)cc3)c(N)c2C(=O)NCc2ccc(Cl)cc2)c1,5,-3%,-12%,·,-2%,-22%
Cc1ccc(C(=O)/C=C/c2ccc(-c3cccc(Cl)c3Cl)o2)cc1,11,·,·,·,·,14µM*
COc1cccc(CNc2ncnc3ccc(-c4c(C)noc4C)cc23)c1,0,26%,-1%,12µM*,·,1%
COc1ccc(C/C(C)=N/NC(=S)Nc2ccc(C(C)C)cc2)cc1,-2,5%,-1%,-13%,-3%,?
Cc1ccc2nc(-c3sc4nc(C)ccc4c3N)[nH]c2c1,-3,6%,-6%,?,-8%,35µM*
CCOc1ccc(NC(=O)C2CCCN(c3c(CC)c(C)nc4ncnn34)C2)cc1 (configuration not stated),-8,0%,-14%,10µM*,-8%,4%
COc1cccc(/C=C/c2nc(C#N)c(N3CCN(Cc4ccccc4)CC3)o2)c1,2,·,·,·,·,0%
Cc1nc2nncn2c(NCc2ccc(F)cc2)c1C,-13,3%,0%,8.2µM*,9%,1%
COc1cccc(C2=Cc3ccc(F)cc3C(CC(C)=O)N2c2ccc(-c3cc(OC)c(OC)c(OC)c3)cc2)c1 (configuration not stated),21,0%,·,·,·,-18%
Cn1c(=O)c(=O)n(C)c2cc(N3CCCC3)c(NS(=O)(=O)c3ccc(Cl)cc3)cc21,11,1%,-11%,-3%,2%,40µM*
COc1ccc(/C=C/c2ccc3cccc(O)c3n2)c(OC)c1OC,7,22µM*,-8%,?,-1%,?
O=C(C1CCCCC1)N1CCC2(CC1)NC(=O)N(c1cccc(F)c1)N2,·,·,·,·,·,1.4µM*
COCCN1C(=O)c2ccccc2NC1c1cc(OC)cc(OC)c1 (configuration not stated),-8,·,·,·,·,11%
COc1ccccc1NS(=O)(=O)c1ccc2oc(SCc3ccc(C#N)cc3)nc2c1,0,10%,-12%,16µM*,1%,2%
Clc1cccc(-c2nn3c(-c4ccc5ccccc5n4)nnc3s2)c1,1,·,·,·,·,35µM*
CN1CCN(C(c2ccc(Cl)cc2)c2cc(Cl)c3cccnc3c2O)CC1 (configuration not stated),1,12%,-14%,?,0%,10µM*
CN1C(=O)C(=O)/C(=C(/O)c2ccccc2)C1c1ccc(Br)cc1 (configuration not stated),2,-1%,-3%,-8%,10%,?
O=S(=O)(NC1CCSc2c(F)cccc21)c1cccc(Cl)c1 (configuration not stated),3,·,·,·,·,27%
C=CCNc1nc(C(=O)OCC(=O)Nc2ccccc2)cs1,7,·,·,·,·,?
COc1cc(C(=O)NCc2coc(-c3cccs3)n2)cc(OC)c1C,2,·,·,·,·,?
CCOc1ccc(C(=O)C2CCN(CC(=O)Nc3ccccc3N3CCOCC3)CC2)cc1,1,2%,-14%[1.84 µM],12µM*,-5%,7%
CC(=O)c1c(C)[nH]c(C(=O)COc2ccc(C#N)cc2)c1C,-5,1%,-14%,12µM*,-1%,5%
COc1cccc(CNn2c(-c3cccc(C)c3)nc3ccccc3c2=O)c1,0,-1%,-2%,-16%,·,18%
CSc1nc2nc(C(F)(F)F)cc(-c3ccccc3)n2n1,0,14µM*,-4%,1%,-4%,0%[57.4 µM]
O=C(Nc1ccc(S(=O)(=O)NCc2ccco2)cc1)c1ccncc1,-1,7%,-4%,13µM*,0%,6%
